Data from paper PMC5540273 (PLoS ONE, 2017).

Assays:
Conditions in all cases: concentration: 1 μM,replicates: in singlicate; n = 1
[1] = test system: WNK1
[2] = test system: WNK2
[3] = test system: WNK3
[4] = test system: WNK4
[5] = test system: T1, YANK1
T1 construct: gene STK32A

[6] = test system: T2, YANK2
T2 construct: gene STK32B

[7] = test system: T3, YANK3
T3 construct: gene STK32C

[8] = test system: T4, YES
T4 construct: gene YES1

[9] = test system: T5, YSK1
T5 construct: gene STK25

[10] = test system: T6, YSK4
T6 construct: gene MAP3K19
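Also: KINOMEscan kinase panel screen.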

Compound	%Inh [1] [%]	%Inh [2] [%]	%Inh [3] [%]	%Inh [4] [%]	%Inh [5] [%]	%Inh [6] [%]	%Inh [7] [%]	%Inh [8] [%]	%Inh [9] [%]	%Inh [10] [%]
NC(=O)Nc1sc(-c2ccc(F)cc2)cc1C(N)=O [GW789449]	0	0	2	0	4	0	0	0	0	82
Cc1ccc(Nc2ccnc(Nc3ccc4c(c3)CS(=O)(=O)C4)n2)cc1O.Cl [GW579362]	0	33	33	9	26	0	0	81	39	99.1
Cc1ccc2c(-c3ccnc(Nc4ccc(C(F)(F)F)cc4)n3)cnn2n1 [GW819776]	3	0	0	0	0	0	0	0	0	43
NC(=O)c1ccc(-c2cc3ncnc(SCC(=O)O)c3s2)cc1	0	0	0	0	0	0	0	0	0	63
COc1cc2c(Nc3ccc(NC(=O)c4ccccc4)cc3)ncnc2cc1OCCCN1CCOCC1 [GSK301329]	1	31	12	0	14	0	10	46	6	12
O=C(NOCC1CC1)c1cc(Br)c(F)c(F)c1Nc1ccc(I)cc1Cl	0	0	0	16	0	0	2	0	0	0
C[C@@H](Oc1cc(-n2cnc3cc(-c4cnn(C)c4)ccc32)sc1C(N)=O)c1ccccc1Cl [GSK580432]	62	91.4	97.4	33	25	0	13	73	31	97.8
CN(c1cccc(CNc2nc(Nc3ccc4c(c3)CC(=O)N4)ncc2C(F)(F)F)c1)S(C)(=O)=O	0	0	0	0	0	0	0	3	0	96.8
COC(=O)c1cccc(NC(=O)NC2CCN(c3ccnc(Nc4cc(OC)c(OC)c(OC)c4)n3)C2)c1 (centres unmarked) [GSK1379767]	0	24	49	39	12	0	0	0	16	0
COc1cccc(OC)c1C(=O)Nc1cccc(-c2nn3ccccc3c2-c2ccnc(Nc3cccc(F)c3)n2)c1 [GSK361065]	0	0	0	0	0	11	0	36	1	0
CN1CCN(CCNc2nc3cc(Oc4ccc(NC(=O)Nc5cc(C(F)(F)F)ccc5F)cc4)ccc3[nH]2)CC1.Cl.Cl [GW768504]	0	0	0	0	0	0	4	0	9	10
CS(=O)c1ccc(-c2coc3ccc(-c4n[nH]c(=O)o4)cc23)cc1 (centres unmarked)	0	0	0	0	9	10	0	0	7	55
Cc1ccc(CC(=O)N2CCc3cc(-c4cn(C)c5ncnc(N)c45)ccc32)cc1 [GSK2634758]	12	0	53	17	15	0	10	25	26	50
CCn1c(-c2nonc2N)nc2cncc(CNC3CCNCC3)c21.Cl [SB-747651]	14	0	34	21	3	0	40	11	0	87
C[C@@H]1CNc2c(sc3ccc4nc(-c5ccncc5)ccc4c23)C(=O)N1	0	0	0	0	21	0	17	0	0	56
Cn1cc(-c2cccc3c(N)c(C(N)=O)nnc23)cn1	11	0	0	0	30	0	0	0	5	94.4
Cn1ccc2ncnc(Oc3ccc(NC(=O)Nc4cnn(C(C)(C)C)c4)c(Cl)c3)c21	62	0	0	3	1	11	9	0	8	34
